A short description of experiment [1]: inhibitors of TNFa-induced NFkB p65 translocation, primary screen, imaging, HUVEC, MLSMR starter and 10KST1 sets (AID 438;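 active means inhibition above 20% together with a positive visual image hit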;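 further: compound added about 3h40 before a 20 min TNFalpha stimulation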;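 on inhibition: signal is the nuclear over cytoplasmic p65 intensity ratio per well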). The conditions noted are these: HUVEC TNFa-induced p65 nuclear translocation; cell count: measured here: nuclei count (cytotoxicity indicator), at 2.08 µM; inhibition: at 2 µM, stronger effect = higher value, 0% TNFa-plus-vehicle, 100% no-TNFa wells.

Experiment [2] can be described thus: inhibitors of mutant huntingtin aggregation, primary screen, imaging, exon1htt(103Q)mCFP cells, high-content imaging (AID 483;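 active means visual image review flags a hit and inhibition of aggregation exceeds 20%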;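 further: compound exposure lasted 3 days before fixation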;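 on nuclei count: percent of the per-plate median nuclei count of sample wells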). The conditions noted are these: exon1htt(103Q)mCFP cell line, aggregate imaging, at 2 µM; inhibition of aggregation: stronger effect = higher value; nuclei count: measured here: cell count, toxicity.
A short description of experiment [3]: inhibitors of E-selectin induction by TNFa, primary screen, imaging, HUVEC, immunofluorescence, MLSMR starter and 10KST1 sets (AID 487;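 active means visually confirmed hit in the image check and inhibition above 20%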;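 on inhibition: signal is fraction of cell area covered by stained E-selectin grains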;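 on nuclei count: 100% = median nuclei count of all wells on the same plate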). Conditions: HUVEC TNFalpha-induced E-selectin immunofluorescence imaging, at 2 µM; inhibition: stronger effect = higher value; nuclei count: measured here: cell number, toxicity.
Experiment [4] deals with Voltage-gated potassium channel subunit beta-2 (Rattus norvegicus) (UniProt P62483). Briefly: KvBeta enzyme negative modulators, primary screen, biochemical, NADPH fluorescence (AID 622).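 Further: slope of raw intensity against log time taken from 70 to 1610 s.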 Conditions: recombinant KvBeta, 4-cyanobenzaldehyde reduction, at 10 µM, stronger effect = higher value.
For experiment [5] the target is unchanged. Description: KvBeta positive modulators, primary screen, biochemical, NADPH fluorescence (AID 623;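 active means NADPH fluorescence slope more negative than the mean of all samples by about 3 SD, 99.7% confidence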;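 further: fluorescence intensity change per second fitted from 20 to 320 s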). The conditions noted are these: Recombinant KvBeta, NADPH fluorescence decrease slope, 10 min; at 10 µM; stronger effect = lower value.
Experiment [6] concerns the target Muscarinic acetylcholine receptor M4 (Homo sapiens) (UniProt P08173). Description: compounds altering M4/GIRK thallium flux, either direction, primary screen, M4 allosteric agonist project, cell-based, HEK293 M4/GIRK, BTC-AM (AID 625;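 active means fluorescence slope after compound addition differing from the mean of all tested samples at 99.7% confidence, mostly higher but some lower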;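 further: thallium influx through GIRK channels coupled to M4 in HEK293 cells with BTC-AM dye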). Conditions: at 10 µM, actives lie on both sides.
The nature of experiment [7]: inhibitors of Sendai virus-induced IRF3 signaling, primary screen, TLR/RLR signaling modifier project, cell-based, Sendai virus stimulus, luciferase, 10K MLSCN set (AID 602276;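 active means inhibition at or above 50% at 10 µM; inactive means inhibition below 50%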;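 further: firefly luciferase from ISG56 promoter only with Renilla not read in this screen; 0% = Sendai virus plus DMSO and 100% = medium plus DMSO without virus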). Conditions: HEK293 RL24 IRF3 luciferase reporter, at 10 µM, stronger effect = higher value. A general note: A reporter such as luciferase makes a cellular process visible.
The nature of experiment [8]: inhibitors of poly I:C-induced TLR3 signaling, primary screen, cell-based, poly I:C stimulus, luciferase, 10K MLSCN set (AID 602277;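 active means inhibition of the reporter signal at or above 50%; inactive means inhibition below 50%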). Conditions: HEK293-TLR3 RL24 IRF3 luciferase reporter, at 10 µM, stronger effect = higher value.

Structures are written as SMILES. Activity calls are given as the source filed them.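 How the source made its calls, unless noted: active means fluorescence slope higher than the sample average by over 3 SD (cut at about -0.22 in these data, passing the limit was not always enough); inactive means the rest.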

Muscarinic acetylcholine receptor M4 (Homo sapiens), sequence (P08173 whole entry, looked up): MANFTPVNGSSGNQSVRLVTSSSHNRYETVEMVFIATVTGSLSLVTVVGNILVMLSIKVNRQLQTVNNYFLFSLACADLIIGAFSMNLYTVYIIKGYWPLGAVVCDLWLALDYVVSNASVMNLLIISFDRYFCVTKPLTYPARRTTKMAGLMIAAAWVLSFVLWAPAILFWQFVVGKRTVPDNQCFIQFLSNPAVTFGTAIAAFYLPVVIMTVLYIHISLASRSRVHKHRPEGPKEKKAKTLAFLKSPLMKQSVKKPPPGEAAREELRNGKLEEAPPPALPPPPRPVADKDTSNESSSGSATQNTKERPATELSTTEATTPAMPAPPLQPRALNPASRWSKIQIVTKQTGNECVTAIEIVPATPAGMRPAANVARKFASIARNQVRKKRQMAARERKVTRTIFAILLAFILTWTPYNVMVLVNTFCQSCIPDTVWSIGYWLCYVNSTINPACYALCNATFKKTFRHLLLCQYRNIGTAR
Voltage-gated potassium channel subunit beta-2 (Rattus norvegicus), sequence (P62483 whole entry, looked up): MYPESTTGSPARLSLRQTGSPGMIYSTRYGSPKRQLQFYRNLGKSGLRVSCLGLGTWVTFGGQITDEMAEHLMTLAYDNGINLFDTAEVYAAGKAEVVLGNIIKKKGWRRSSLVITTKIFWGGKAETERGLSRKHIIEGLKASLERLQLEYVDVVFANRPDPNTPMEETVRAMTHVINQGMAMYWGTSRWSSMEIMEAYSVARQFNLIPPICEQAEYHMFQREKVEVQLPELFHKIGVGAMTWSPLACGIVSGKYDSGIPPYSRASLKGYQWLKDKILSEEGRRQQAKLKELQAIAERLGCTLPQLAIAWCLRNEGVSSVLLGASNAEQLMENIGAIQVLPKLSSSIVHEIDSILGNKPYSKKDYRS

For the compound `Cc1n[nH]c(C)c1S(=O)(=O)Nc1ccc2c(c1)OCCO2`, in experiment [1], the cell count came to 328. Moreover, the inhibition is 8.9% (inactive) in experiment [1], 10.4% (inactive) in experiment [3], 26.7% (inactive) in experiment [7] and 33.7% (inactive) in experiment [8]. In addition, in experiment [2], the inhibition of aggregation was 29.5% (inactive). Further, the values for the nuclei count in experiment [2] and in experiment [3] were 91.5% and 84.4%, respectively. The fluorescence slope in experiment [4] is -0.469 (inactive); in experiment [6], 0.0057 (inactive). Further, the NADPH fluorescence slope in experiment [5] was 4.4e-05 (inactive).

`CSC(=O)CC(=O)NC(=O)c1ccccc1`: the cell count in experiment [1] is 373. Further, the inhibition in experiment [1] is 0% (inactive); in experiment [3], -76.9% (inactive); in experiment [7] it was 7.05% (inactive); in experiment [8], 5.94% (inactive). Further, the inhibition of aggregation in experiment [2] is -2.5% (inactive). For the same compound, the nuclei count was 90% in experiment [2] and 159% in experiment [3]. The fluorescence slope in experiment [4] is -0.605 (inactive); in experiment [6] it was 0.00374 (inactive). Further, the NADPH fluorescence slope in experiment [5] was 1.1e-06 (inactive).

In the case of `COc1cccc(-c2cc(C(=O)N3CCCc4ccccc43)no2)c1`, the cell count in experiment [1] was determined as 406. Further, the inhibition is -23% (inactive) in experiment [1], -13.2% (inactive) in experiment [3], 0.639% (inactive) in experiment [7] and -88.4% (inactive) in experiment [8]. Besides, the inhibition of aggregation in experiment [2] is -4.7% (inactive). The nuclei count in experiment [2] amounted to 102%; in experiment [3], 94.5%. For the same compound, the fluorescence slope in experiment [4] was -0.217 (inactive); in experiment [6], 0.00726 (inactive). For the same compound, the NADPH fluorescence slope in experiment [5] is -1.8e-05 (inactive).

With `CC(C)[C@H](NC(=O)OC(C)(C)C)c1nnc(S(=O)(=O)Cc2c(F)cccc2Cl)o1`, in experiment [1], the cell count worked out at 570. Besides, the inhibition in experiment [1] is 10.7% (inactive); in experiment [3], 36.5% (inactive); in experiment [7] it was 32.2% (inactive); in experiment [8], 21.7% (inactive). Further, in experiment [2], the inhibition of aggregation was -0.1% (inactive). The figures for the nuclei count in experiment [2] and in experiment [3] were 89.7% and 101%, respectively. Also, the fluorescence slope in experiment [4] was -0.521 (inactive); in experiment [6], 0.00242 (inactive). In experiment [5], the NADPH fluorescence slope is -0.000188 (inactive).

As for `CN(C)CCSc1nnc2sc3ccccc3n12`, in experiment [1], the cell count came to 599. The inhibition was -5% (inactive) in experiment [1], -71.5% (inactive) in experiment [3], -0.357% (inactive) in experiment [7] and 12.6% (inactive) in experiment [8]. Further, the inhibition of aggregation in experiment [2] was -2.2% (inactive). In addition, the nuclei count in experiment [2] stood at 105%; in experiment [3], 110%. Also, the figures for the fluorescence slope in experiment [4] and in experiment [6] were -0.477 (inactive) and 0.00534 (inactive), respectively. In addition, in experiment [5], the NADPH fluorescence slope is -5.9e-05 (inactive).

Regarding `O=C(c1nc2n(n1)C(c1ccc(Cl)cc1)C=C(c1ccccc1)N2)N1CCOCC1` (centres undefined), the cell count in experiment [1] was determined as 811. The inhibition in experiment [1] was -3.9% (inactive); in experiment [3] it was 14.2% (inactive); in experiment [7] it was 9.43% (inactive); in experiment [8] it was -4.24% (inactive). Besides, the inhibition of aggregation in experiment [2] is 10.6% (inactive). The nuclei count in experiment [2] came to 126%; in experiment [3], 110%. The fluorescence slope was -0.0865 (active) in experiment [4] and 0.00624 (inactive) in experiment [6]. Further, the NADPH fluorescence slope in experiment [5] is -1.6e-06 (inactive).

In the case of `COc1ccc(-c2ccc(-c3nnc(-c4ccncc4)o3)cc2)cc1`, in experiment [1], the cell count is 379. The inhibition in experiment [1] is -7.7% (inactive); in experiment [3], -76.9% (inactive); in experiment [7] it was -14.4% (inactive); in experiment [8], -28.2% (inactive). The inhibition of aggregation in experiment [2] is 5.3% (inactive). Moreover, the nuclei count came out at 103% in experiment [2] and 99.2% in experiment [3]. Also, the fluorescence slope in experiment [4] is -0.501 (inactive); in experiment [6], 0.00505 (inactive). Further, the NADPH fluorescence slope in experiment [5] is -3.5e-05 (inactive).

In the case of `CCOC(=O)c1c(NC(=O)CSc2nnc(-c3ccc(OC)cc3)o2)sc2c1CCC2`, the cell count in experiment [1] was found to be 705. Besides, the inhibition in experiment [1] is -10.9% (inactive); in experiment [3] it was -10.2% (inactive); in experiment [7] it was 0.872% (inactive); in experiment [8] it was 5.8% (inactive). For the same compound, in experiment [2], the inhibition of aggregation was -10.3% (inactive). Also, the figures for the nuclei count in experiment [2] and in experiment [3] were 113% and 91.1%, respectively. Also, the fluorescence slope in experiment [4] is -0.56 (inactive); in experiment [6], 0.0094 (inactive). Besides, in experiment [5], the NADPH fluorescence slope was -9.6e-07 (inactive).

With `Nc1nonc1-c1noc(CCCCCN2C(=O)c3ccccc3C2=O)n1`, the cell count in experiment [1] was 221. In addition, the inhibition in experiment [1] was 6.9% (inactive); in experiment [3], 9.5% (inactive); in experiment [7] it was -4.73% (inactive); in experiment [8], -15.6% (inactive). Moreover, the inhibition of aggregation in experiment [2] is -10.5% (inactive). Moreover, the nuclei count in experiment [2] came to 91%; in experiment [3], 88%. The fluorescence slope in experiment [4] was -0.522 (inactive); in experiment [6] it was 0.00407 (inactive). In experiment [5], the NADPH fluorescence slope was -2.2e-05 (inactive).

With `COc1ccc(OC)c(C2=NOC(C(=O)Nc3cccnc3)C2)c1` (centres undefined), in experiment [1], the cell count was 738. The inhibition in experiment [1] was -14.3% (inactive); in experiment [3] it was -31.9% (inactive); in experiment [7], 4.03% (inactive); in experiment [8], 2.04% (inactive). Also, the inhibition of aggregation in experiment [2] was -1.9% (inactive). Further, the figures for the nuclei count in experiment [2] and in experiment [3] were 100% and 93%, respectively. The fluorescence slope in experiment [4] is -0.561 (inactive); in experiment [6] it was 0.00522 (inactive). The NADPH fluorescence slope in experiment [5] was 5.2e-07 (inactive).

Turning to `O=C(c1ccco1)N1CCN(c2c(-c3ccccc3)c3cc(Cl)ccc3[nH]c2=O)CC1`, the cell count in experiment [1] came out at 603. The inhibition in experiment [1] is 2.1% (inactive); in experiment [3], -72.2% (inactive); in experiment [7], 24.2% (inactive); in experiment [8], 25.7% (inactive). Moreover, in experiment [2], the inhibition of aggregation was -2.2% (inactive). For the same compound, the figures for the nuclei count in experiment [2] and in experiment [3] were 119% and 118%, respectively. For the same compound, the fluorescence slope was -0.456 (inactive) in experiment [4] and 0.00537 (inactive) in experiment [6]. In experiment [5], the NADPH fluorescence slope is 2.5e-05 (inactive).

In the case of `NC(=O)c1oc2ccc(Cl)cc2c1NC(=O)CN1CCOCC1`, in experiment [1], the cell count was 436. The inhibition was 2.7% (inactive) in experiment [1], -114% (inactive) in experiment [3], 4.86% (inactive) in experiment [7] and 1.98% (inactive) in experiment [8]. Moreover, in experiment [2], the inhibition of aggregation was 3.6% (inactive). Besides, the nuclei count in experiment [2] was 112%; in experiment [3], 123%. The results for the fluorescence slope in experiment [4] and in experiment [6] were -0.53 (inactive) and 0.00578 (inactive), respectively. Besides, the NADPH fluorescence slope in experiment [5] was -5.2e-05 (inactive).

For the compound `Cc1ccc(C)c(N2CCN(C(=O)C3CCN(S(=O)(=O)c4c(C)noc4C)CC3)CC2)c1`, the cell count in experiment [1] was 448. Also, the inhibition in experiment [1] was -10.8% (inactive); in experiment [3], -17.6% (inactive); in experiment [7], 11.3% (inactive); in experiment [8], -1.19% (inactive). The inhibition of aggregation in experiment [2] is 30.5% (inactive). Also, the nuclei count in experiment [2] was determined as 77%; in experiment [3], 99.8%. The results for the fluorescence slope in experiment [4] and in experiment [6] were -0.474 (inactive) and 0.00554 (inactive), respectively. Moreover, the NADPH fluorescence slope in experiment [5] was -8.1e-06 (inactive).

For `O=C(NCc1ccco1)C1Cc2ccccc2CN1S(=O)(=O)c1ccccc1F` (centres undefined), in experiment [1], the cell count came to 654. For the same compound, the inhibition in experiment [1] is 7.7% (inactive); in experiment [3], -30% (inactive); in experiment [7] it was 6.51% (inactive); in experiment [8], -0.697% (inactive). Moreover, the inhibition of aggregation in experiment [2] is 26.2% (inactive). Also, the results for the nuclei count in experiment [2] and in experiment [3] were 95.5% and 98.1%, respectively. The results for the fluorescence slope in experiment [4] and in experiment [6] were -0.591 (inactive) and 0.0061 (inactive), respectively. Besides, the NADPH fluorescence slope in experiment [5] was -1.7e-05 (inactive).

For orientation: inhibition means the drop in the measured response relative to a control, in per cent.

Source of the values: PubChem BioAssay.
